Sampled rows, rich in hits. Any-hit rate of the full collection: about 9.2%.
LMNA splice mod: changes lamin A minigene splicing in HeLa cells; HeLa LMNA splicing GFP/RFP minigene ratio, 48 h; Potency, µM (series often up to 46.1 µM), for the others: top-dose ratio change, negative = inhibition, usual class: inhibitors; 0.01% of 200,000 active; active means well fitted inhibition curve with a large enough effect in the signal ratio, with a control signal flat, not every such curve was filed as active; inconclusive means small, poorly fitted or top-dose-only effect, or effect the other way, or a change in a side signal; the % refers to the signal ratio; further: on the % scale 0 is the no-effect control and ±100 the full control effect
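Read-out is the ratio of GFP to DsRed2 object intensity, acquired by 488 nm laser-scanning cytometry on HeLa lamin A-EGFP minigene reporter cells. Compound incubation 48 hrs at 37 °C in Opti-MEM with 2% FBS; DMSO 0.5% final.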
KDM4E inh: blocks human JMJD2E demethylase activity | 1.6% of 230,000 active | JMJD2E catalytic domain, FDH-coupled NADH fluorescence (FDH is formaldehyde dehydrogenase) | Potency, µM (highest dose often 57.1 µM), for inactives: at the top dose activity change, negative = inhibition, most hits filed as inhibitors | B2RXH2;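 further: 0% = wells with enzyme and -100% = buffer wells without enzyme; nearly all actives have a fitted effect of over 50% in size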
HttQ103 aggreg: mutant huntingtin aggregation inhibition | PC12 HttQ103-GFP aggregates, Acumen cytometry, 40 h | Potency, µM (titrated, usually from 46.1 µM), without a hit: at the highest dose activity change, negative = inhibition, usual class: inhibitors | 1.1% of 220,000 active | AID 1688; active means well fitted curve in the direction sought with a large enough effect; inconclusive means small, poorly fitted or top-dose-only effect, or another doubt; inactive means no such curve, though single readings can be large; an effect the other way counts as inactive or inconclusive; further: on the % scale 0 is the no-effect control and ±100 the full control effect; nearly all actives have a fitted effect of over 60% in size
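Aggregate formation scored by laser-scanning cytometer (488 excitation, 500–530 emission) in lysed PC12 cells expressing Q103-GFP after 100 nM tebufenozide induction; library tested in dose series, with ATPLite reagent added in the multiplex.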
ALDH1A1 block: ALDH1A1 (human) enzyme inhibition; Potency, µM (series often up to 75.3 µM), for inactives: at the highest dose activity, negative = inhibition, most hits filed as inhibitors; 7.3% of 220,000 active; Purified ALDH1A1, NADH fluorescence, propionaldehyde substrate;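 further: plate controls were no enzyme wells and a reference inhibitor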
Target sequence (P00352 whole entry, looked up): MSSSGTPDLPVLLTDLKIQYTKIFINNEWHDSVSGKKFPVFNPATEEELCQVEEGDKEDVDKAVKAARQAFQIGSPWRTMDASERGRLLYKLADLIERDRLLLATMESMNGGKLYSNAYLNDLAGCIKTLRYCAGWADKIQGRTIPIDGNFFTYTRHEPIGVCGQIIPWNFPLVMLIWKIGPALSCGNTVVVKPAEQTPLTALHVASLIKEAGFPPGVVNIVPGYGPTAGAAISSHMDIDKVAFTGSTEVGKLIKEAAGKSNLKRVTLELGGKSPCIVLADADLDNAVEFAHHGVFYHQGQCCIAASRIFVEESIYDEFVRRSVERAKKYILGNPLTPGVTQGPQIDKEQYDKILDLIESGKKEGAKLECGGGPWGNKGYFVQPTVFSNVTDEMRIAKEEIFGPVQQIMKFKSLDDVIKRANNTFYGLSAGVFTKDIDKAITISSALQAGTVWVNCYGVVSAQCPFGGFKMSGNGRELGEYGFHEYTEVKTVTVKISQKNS
HPGD inh: blocks human HPGD enzyme activity; AID 894; P15428; Potency, µM, for the others: at the top dose activity change, negative = inhibition, usual class: inhibitors; 4.3% of 150,000 active; purified HPGD, NADH fluorescence kinetic, PGE2 substrate; further: on the % scale 0 is the no-effect control and ±100 the full control effect
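NADH formation kinetics: reaction with 30 uM PGE2 and 1 mM NAD+ (final), 20 nM enzyme, Tris-HCl pH 8 with Tween 20, after 15 min compound preincubation at room temperature. Fluorescence change, last versus first of five reads.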
HTT ATP protect: Huntington cell model cytoprotection by ATP luminescence | 0.14% of 230,000 active | Potency, µM (series often up to 56.4 µM), without a hit: cytoprotection (ATP increase), most hits filed as activators | AID 1471 | PC12 HTT-Q103 induced, cytoprotection, ATP luminescence, 40 h; active means well fitted curve in the direction sought with a large enough effect; inconclusive means small, poorly fitted or top-dose-only effect, or another doubt; inactive means no such curve, though single readings can be large; an effect the other way counts as inactive or inconclusive; further: % of control where 0% means no effect; nearly all actives have a fitted effect of over 45% in size
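Compounds were screened for protection of PC12 cells against cell death after tebufenozide induction (100 nM final) of mutant Huntingtin exon 1 (Q103) fused to GFP.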
Starred values were filed as active, the others as inactive; ? = inconclusive; . = no result shown; [ ] = dose if it differs, or a comment. Unless noted, the call rests on the fitted dose curve; in most records, active means well fitted inhibition curve with a large enough effect (not every such curve was filed as active); inconclusive means small, poorly fitted or top-dose-only effect, or another doubt; inactive means no such curve, though single readings can be large or run the other way. Potency means the concentration at half of the fitted maximal effect.

SMILES	LMNA splice mod	KDM4E inh	HttQ103 aggreg	ALDH1A1 block	HPGD inh	HTT ATP protect
O=C1c2ccccc2C(=O)N1/N=C/c1ccc(O)c(O)c1	2.5%	15.8µM*	-3.4%	-7.6%	-29.7%	.
Cc1nn(Cc2ccc(Cl)cc2Cl)c(C)c1NC(=O)CCl	?	-1.1%	3.55µM*	8.91µM*	-11.7%	-5.1%[10 µM]
Cc1ccc(-c2cc(-c3ccco3)c3c(N)c(C(=O)NN)oc3n2)cc1	.	3.16µM*	0.7%[9.22 µM]	.	.	4.3%[10 µM]
COC(=O)C1=C(C)NC(C)=C(C(=O)OC(C)C)[C@H]1c1cccc2nonc12	?	-4.1%[25.5 µM]	2.1%[20.6 µM]	-8.6%[20.9 µM]	-4.4%	-79.1%[17.1 µM]
COc1cc2c(cc1NC(=O)COc1ccccc1OC)oc1ccccc12	-7.7%	7.7%	9.4%	?	?	12.2%[10 µM]
Cc1c(O)ccc(/C=N/Nc2nc(-c3cccnc3)nc3ccccc23)c1O	.	?	-20.7%[9.22 µM]	-9.2%	.	1.9%[10 µM]
O=C(Nc1ccccc1)c1[nH]ncc1[N+](=O)[O-]	-7.6%	-10.3%	11.0%	-0.1%	-19.0%	-5.9%
Cc1oc(-c2ccc3ccccc3c2)nc1CN(C)C(C)c1ccncn1 (configuration not stated)	.	-8.4%	-1.4%[9.22 µM]	15µM*	.	-15.1%[10 µM]
CCCCc1ccc(NC(=S)Nc2ccc(Nc3ccc(OC)cc3)cc2)cc1	?	0.8%	20.1%	7.08µM*	?	28.1%[10 µM]
CN(Cc1nc(-c2cccs2)no1)CC1(N2CCOCC2)CCCCC1	15.1%[46 µM]	3.6%	-9.8%[9.22 µM]	-8.0%	.	22.2%[10 µM]
S=c1[nH]cc(-c2ccccc2)n1-c1ccccc1	-4.1%	-13.5%	10.3%	3.16µM*	25.1µM*	-4.8%
NC(=O)C1CCN(C(=O)CCC(=O)c2ccc(Br)cc2)CC1	.	-6.1%	2.5%	-3.8%	.	-53.2%
Cc1ccn2c(c1)nc(=S)n2C(=O)c1ccco1	-4.7%	-24.4%	-0.7%	?	-25.7%	.
CCn1c(SCC(=O)NC2CCCCC2)nnc1-c1cc2cccc(OC)c2o1	17.6%	?	-7.9%	?	20µM*	-8.0%
C/C(=N\OCC(=O)NC12CC3CC(CC(C3)C1)C2)c1cc2ccccc2o1	?	-6.0%	?	-8.3%	.	-10.2%[10 µM]
CC(=O)Oc1c(C)cc(O)c2ccccc12	-19.1%	?	14.1µM*	-0.6%	-8.1%	-106.5%
COc1ccc2c(c1)-c1c(ssc1=S)C(C)(C)N2C(=O)CSC1=NCCS1	?	0.1%	11.2µM*	15.1%	-8.6%	30.5%[10 µM]
O=C(c1cccc(F)c1)N1CCC2(CCN(Cc3cc(C(F)(F)F)cc(C(F)(F)F)c3)CC2)CC1	.	.	.	-4.4%	-8.7%	-5.7%
Cc1nnc2sc(-c3ccccn3)nn12	1.6%	-2.3%	10.1%	7.9%	-2.1%	-7.2%[0.074 µM]
CC(C)NC(=O)N1CCC2(CC1)CCN(C(=O)c1cnccn1)CC2	.	.	.	-1.1%	-10.5%	20.5%
CC(C)c1ccc(S(=O)(=O)N2CCCCC2)cc1	?	0.9%	-12.6%	-5.4%	.	-49.1%[10 µM]
CCCOc1ccc(N2C(=O)CC(N3CCN(c4ccccc4F)CC3)C2=O)cc1 (configuration not stated)	1.9%	10.8%	-7.4%[9.22 µM]	?	-4.9%	-16.1%
N#CCCN(/N=C/c1cccnc1)C1=NS(=O)(=O)c2ccccc21	?	-7.8%	10.8%	2µM*	.	-19.6%
CN1[C@@H]2CC[C@H]1CC(OC(c1ccccc1)c1ccccc1)C2 (some centres not stated)	?	.	-13.9%	6.7%[13.5 µM]	-6.1%	-50.4%
Cc1nc(SCC(=O)NC(C)(C#N)C2CC2)c2c(-c3cccs3)csc2n1 (configuration not stated)	?	-0.8%	8.8%	-12.2%	-19.6%	1.6%[1.9 µM]
COc1ccc(/C=C/C2=CC(C)(C)NC(=S)N2)cc1OC	-0.3%[9.22 µM]	-6.5%	10.6%	7.94µM*	.	25.1%
CCOc1cccc(/C(O)=C2/C(=O)C(=O)N(CCN3CCOCC3)C2c2ccncc2)c1 (configuration not stated)	.	9.3%	.	22.4µM*	.	.
